According to the supplement of paper PMC6555819:

Experiments:
Assay in all cases: PBM binding z-score (relative to random genomic background probes); higher = stronger binding; sequences stand for … in GC…GCGATTGACAGCGTAGAATGAAGG
[1] = test system: RARb homodimer (NR concentration 270 nM)
Outline: (§1)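 Binding z-scores take random background probes as their reference. They come from custom Agilent 4×180K protein-binding microarrays incubated 1 h with ligand-free nuclear receptor dimers, with antibodies against each partner (one per run) detecting binding. Scanned fluorescence was regression-normalized.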

[2] = test system: RARg:RXRa (NR concentration 270 nM, RXRa partner concentration 90 nM)
Outline: as §1

[3] = test system: RARg homodimer (NR concentration 270 nM)
Outline: as §1

[4] = test system: RXRa DBDmut IVT, anti-RXR (DBD mutation: RXRa K156A/R161A, NR concentration 90 nM)
Outline: as §1

[5] = test system: RXRa homodimer (NR concentration 180 nM)
Outline: as §1

[6] = test system: THRa:RXRa (NR concentration 90 nM, RXRa partner concentration 90 nM)
Outline: as §1

[7] = test system: THRa homodimer (NR concentration 90 nM)
Outline: as §1

[8] = test system: VDR homodimer (NR concentration 270 nM)
Outline: as §1

Sequence | PBM binding z-score [1] | PBM binding z-score [2] | PBM binding z-score [3] | PBM binding z-score [4] | PBM binding z-score [5] | PBM binding z-score [6] | PBM binding z-score [7] | PBM binding z-score [8]
CGTCAAAGTTCAAGGTAGCGTAACAGAAAGCAGC | 3.9 | 5.41 | 6.34 | 4.38 | 4.84 | 2.19 | 0.191 | 3.11
GCGACTGGGGCGAAGCAGGTTACCATAAGGTTGG | 0.22 | -0.0926 | -0.296 | -1.11 | 0.0577 | 1.5 | -0.185 | -0.569
ATCTCTAGGTAAGGTTCAGTGAAAGATCGATAGA | 0.959 | 0.973 | 1.03 | 1.35 | 0.69 | 0.888 | 0.39 | 2.32
TGTCAAAATTCAAAGGTAACGTAAGTATCCACAC | 0.464 | 0.501 | 0.807 | -0.417 | 0.772 | 1.16 | -0.046 | 0.102
CCAGACAGGTGAGAAGGTAACTGAGCCTCGATTA | 0.357 | 0.527 | 0.335 | -0.107 | 0.0427 | 0.121 | -0.33 | -0.0729
TCAGACATGTGAAGGTAACTCAGGTACGCAGTCG | -0.326 | 0.309 | 0.138 | 1.17 | 0.749 | 0.981 | -0.032 | -0.167
TAGCCTAGATCATTCAGGGGCCAGTATAGAAAGC | 0.182 | 0.658 | 0.249 | -0.277 | 0.341 | 0.0485 | -0.624 | -0.00416
ACTAATAGTTGAGACGAGGGCAACCGATAGGTTG | 1.37 | 0.936 | 1.15 | 0.345 | 0.834 | 3.43 | 0.12 | 0.709
ACTAGCAGGTCAAGTTTGGGTCACTCAAACAAAG | 4.03 | 7.23 | 5.73 | 2.25 | 4.85 | 4.38 | 1.93 | 2.13
TCAGACAGGTGGAGGTAACTCAGGTACGCAGTCG | 0.41 | -0.00603 | -0.245 | 0.723 | 0.574 | 1.48 | 0.639 | -0.21
GATACAGGGTCAAGGCCACAGTACGCGTATTGAT | 3.85 | 5.44 | 5.11 | 2.15 | 5.9 | 3.69 | 1.85 | 1.84
TTACCAAGGTGAAGGTCCTTGATCCCTCTGTAGA | 1.32 | 0.466 | 0.274 | -0.201 | 0.918 | 1.95 | 0.841 | -0.203
AGATTGAGGTTAAGATCAGGGAAACAGAATACAT | 1.42 | 2.1 | 1.78 | 1.36 | 2.48 | 2.7 | 1.12 | 0.928
TTACCAAGGTGAAGGGTCGTTGATGCACGCCTTG | 1.79 | 2.19 | 1.14 | 0.00143 | 3.13 | 2.35 | 0.598 | 1.16
AGAACGAGGGCACGCTGAGCTGATAGCAGAGTAG | 0.904 | 1.83 | 2.12 | 1.48 | 1.2 | 1.39 | -0.398 | 0.48
GCTGGGAGGACAAGGTCAGAGCTTTGTCCGTAGA | 3.21 | 3.33 | 3.55 | 0.766 | 2.49 | 3.31 | 1.8 | 0.796
CTAGAAAGGTCGTGCTCAGGTGAGTATACCAAAC | 2.93 | 4.96 | 3.62 | 2.16 | 4.44 | 4.02 | 0.909 | 0.842
AGAACGAGGGCACGCTGCGTTGATAGCAGAGTAG | 1.06 | 1.55 | 2.21 | 1.81 | 1.3 | 1.71 | -0.00562 | 0.888
GGGACGAGGGCAAGTTGATAGCAGAGTTTGATGG | 1.99 | 1.89 | 2.46 | 2.62 | 1.06 | 1.61 | 0.723 | 2.05

Sequence | PBM binding z-score [1] | PBM binding z-score [2] | PBM binding z-score [3] | PBM binding z-score [4] | PBM binding z-score [5] | PBM binding z-score [6] | PBM binding z-score [7] | PBM binding z-score [8]
AATGCAGGGTCACTAGGCCAGAGTAGGTACGAAT | 3.32 | 5.29 | 4.82 | 2.75 | 5.37 | 3.27 | 0.736 | 2.33
TAGCCTGGGTCATGGGCCAGTATACCACGCGAAC | 2.24 | 3.99 | 3.38 | -1.06 | 3.73 | 2.39 | -0.0617 | -0.187
AGAATGCGGTTATTAAGATCAGGGAATTGCGGTC | -0.19 | -0.0734 | 0.152 | -0.072 | -0.0867 | -0.0645 | -0.416 | -0.264
AGTCAAAGTTCAAGACGAGGTAACGTAAAGCACG | 3.6 | 5.81 | 6.02 | 3.8 | 4.59 | 3.9 | 0.783 | 2.85
ATCGAAAGGTCGTGAGTTGAGTATACAGAAAGGC | 2.4 | 4.08 | 3.7 | 1.49 | 4.88 | 2.32 | 0.26 | 1.49
CCTCGGAGGACAGAAGGGCAGAGCTGTCCGCTTT | 0.947 | 0.328 | 0.965 | -0.318 | -0.72 | -0.248 | -1.05 | -0.623
GGAACGAGGACAAGTTGATAGCAGAGTTTGATGG | 0.51 | 0.796 | 1.26 | 1.62 | 0.0511 | 2.53 | 1.58 | 0.892
AATATAGGGTCATCGTAGGCCAGAGTACGCACAG | 3.83 | 5.9 | 5.5 | 3.83 | 6.83 | 4.67 | 2.3 | 3.76
TCAGACAGGTGAAGGTACCTCAGGTACGCAGTCG | 0.421 | 0.412 | 0.332 | 1.1 | 1.05 | 0.941 | 0.205 | 0.0555
TCTCGGAGGACACGTAAGGTCAGAGCTCGACATC | 4.02 | 3.53 | 3.84 | 1.11 | 2.47 | 4.72 | 4.18 | 1.25
AGTACAGGGTCATCGTAGGCCAGAGTACGCACAG | 3.81 | 5.65 | 5.22 | 3.47 | 6.42 | 4.59 | 1.57 | 3.92
CCACACAGGTGAAAGGTAACTCAGTCTGGTACGC | 1.05 | 1.5 | 0.76 | 0.262 | 2.32 | 1.06 | 0.165 | -0.208
CCGACTGGGGCATAAGGTTCCCATAAGCCAGCCC | -0.217 | -0.0298 | -0.0621 | -0.59 | -0.271 | -0.0053 | -0.165 | -0.209
TCTTGTAGATCAACAGGAGGTAAAGAAAGATCGA | -0.473 | 0.0301 | -0.00391 | 0.122 | 0.423 | 0.237 | -0.482 | -0.385
ACTCGGAAGACAAAGGTCAGAGCTACGCCAGTGA | 4.33 | 4.5 | 4.21 | 0.211 | 4.56 | 2.57 | 0.0345 | 0.445
TCGAGTAGGTTATCAATGGGGCATTCAGCTTTCT | 0.483 | 0.919 | 0.272 | 0.822 | 0.432 | 0.0952 | -0.223 | -0.119
TCTTGTAGATCAACAGGTGGTTAAGAAAGATCGA | -0.322 | -0.241 | -0.25 | 0.571 | -0.126 | -0.453 | -0.243 | -0.227
GGAACGACGGCAAGTTGATAGCAGAGTTTGATGG | -0.7 | -0.136 | -0.0502 | -0.124 | -0.0735 | -0.769 | -1.02 | -0.205
TAGCCTAGGTCAGATCGGGCCAGTAGACGCTATA | 1.76 | 2.74 | 3.37 | -0.78 | 1.2 | 3.76 | -0.385 | -0.53

Sequence | PBM binding z-score [1] | PBM binding z-score [2] | PBM binding z-score [3] | PBM binding z-score [4] | PBM binding z-score [5] | PBM binding z-score [6] | PBM binding z-score [7] | PBM binding z-score [8]
TCTCGGAGTACACGAAGGTCAGAGCTTTCCAGAG | 3.09 | 2.44 | 2.29 | 1.01 | 1.77 | 1.58 | -0.377 | 2.03
ATCTCTACGTAAGACTCAGTTCAGTGAAGAACGC | 0.71 | 0.107 | 0.393 | 0.74 | 0.286 | 0.601 | 0.378 | 1.45
TCTCGGAGGACACGAATGTCAGAGCTTTCCAGAG | 0.771 | 0.642 | 1.42 | 0.518 | 0.168 | 1.23 | 0.52 | -0.491
CGTCCAAGGTCAATGCTAGGACAGTGAAAGCATT | 4.05 | 5.76 | 5.95 | 3.01 | 4.3 | 4.3 | 2.32 | 2.24
CTCGCAAGGTCGTGCTCAGGTGAGTATACCAAAC | 1.7 | 3.26 | 2.14 | 2.15 | 2.52 | 3.63 | 1.6 | 1.22
CGAAGGAGGGCATGAGTTGATAGCAAATGCCGAT | 0.409 | 0.997 | 1.45 | 0.567 | 0.619 | 0.292 | -0.803 | 0.969
ACTCGGAGGACAAAGGGCAGAGCTACGCCAGTGA | 1.69 | 1.81 | 1.91 | 0.468 | 0.615 | 0.877 | -0.631 | -0.288
AGAATGAGGTTATTAAGATCAGGGCATTGCGGTC | 1.67 | 1.47 | 1.12 | 2.13 | 2.02 | 2.61 | 1.18 | 1.74
TCTCGGAGGACAGGAAAGGTCAGAGCTCGACATC | 4.65 | 4.1 | 4.39 | 0.817 | 3.83 | 3.25 | 0.943 | 0.606
TCGAGTAGGTTACCGATGGGGCATTCAGCTTTCT | 0.462 | 1.47 | 0.276 | 0.165 | 0.626 | 0.0793 | -0.771 | -0.757
CCGACTGGGGCAGAAGGTTACCATAAGCCAGCCC | 1.53 | 1.14 | 0.806 | -0.593 | 1.04 | 0.31 | -0.571 | 0.083
TATCCAGGGTCAAAGGCCAGAGTACGAATGTCGA | 3.6 | 5.88 | 5.26 | 2.94 | 7.51 | 3.75 | 1.3 | 3.46
GCCAGTTGGTCAGTAAAAGGTCACACACCGGTCG | 5.25 | 5.38 | 4.92 | 0.354 | 5.25 | 3.38 | 1.65 | 1.83
TGTCAAAGTTCAAAAGTAACGTAAGTATCCACAC | 3.09 | 5.13 | 5.21 | 4.25 | 4.57 | 1.86 | -0.26 | 3.51
TTACCAAGATGAAGGTCGTTGATCCCTCTGTAGA | 0.806 | 0.203 | 0.0937 | 0.4 | 0.993 | 0.726 | -0.149 | 0.756
AGAACTAGGGCAATGAGTTGATAGCACGGGTGGC | 0.411 | 0.47 | 0.889 | 0.324 | 0.422 | 0.157 | -0.177 | 1.02
CAAACTAGCTCAAAGGTCAAAGTCGAGCCAACCA | 4.79 | 6.22 | 5.63 | 1.66 | 7.07 | 3.53 | 0.75 | 2.62
TCTGCTAGGTCAGTTGATCAGCTAACGAGCTGCC | 2.08 | 2.57 | 3.41 | 0.576 | 0.945 | 1.28 | 0.115 | -0.722
